# Bioassay records (PubChem)
# In the library only some 2.8% were active in any assay of this set; here they are far more common.
# PAFAH2 FP inh: inhibitors of human PAFAH2. recombinant PAFAH2, FP-rhodamine activity probe, fluorescence polarization. inhibition, % at 3.39 µM. 340,000 tested, 0.99% active;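 active means inhibition above the mean over all tested compounds plus 3 SD, cut at about 30% in these data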;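 further: inhibitors block probe labeling of enzyme so polarization drops; 0% = enzyme with DMSO and 100% = wells lacking PAFAH2 protein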
# HTRA1 inh: HTRA1 (human) protease inhibition | AID 504803 | Q92743 | recombinant HTRA1, FP-rhodamine activity-based probe, fluorescence polarization | 340,000 tested, 0.5% active | inhibition, % at 5.96 µM; in the data active means inhibition above about 36%;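 further: 0% = enzyme with DMSO and 100% = wells lacking enzyme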
# pPAFAH FP inh: inhibitors of human plasma PAF acetylhydrolase (pPAFAH) | AID 463082 | 330,000 tested, 1.5% active | inhibition, % at 3.39 µM | recombinant pPAFAH, FP-rhodamine probe fluorescence polarization;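 active means inhibition above the mean inhibition across the screen plus 3 SD, cut at about 25% in these data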;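 further: inhibitors block binding of the rhodamine activity-based probe so polarization drops; 0% = enzyme with DMSO and 100% = wells lacking pPAFAH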
# Target sequence (Q13093 whole entry, looked up): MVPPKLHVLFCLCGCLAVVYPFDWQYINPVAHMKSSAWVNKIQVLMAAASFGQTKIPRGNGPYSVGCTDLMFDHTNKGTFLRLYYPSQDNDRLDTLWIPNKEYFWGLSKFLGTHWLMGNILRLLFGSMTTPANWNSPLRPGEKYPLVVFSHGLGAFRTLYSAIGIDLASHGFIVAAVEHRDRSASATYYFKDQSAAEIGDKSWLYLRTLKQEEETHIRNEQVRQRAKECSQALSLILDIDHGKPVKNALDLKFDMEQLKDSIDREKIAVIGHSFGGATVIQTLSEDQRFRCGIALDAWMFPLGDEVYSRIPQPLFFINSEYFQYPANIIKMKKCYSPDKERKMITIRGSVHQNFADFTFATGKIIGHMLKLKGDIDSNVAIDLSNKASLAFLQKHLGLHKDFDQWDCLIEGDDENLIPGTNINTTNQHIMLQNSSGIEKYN
# DAGLB inhibitor: blocks human DAGLB lipase activity | Q8NCG7 | HEK293T DAGLB membrane lysate, EnzChek fluorogenic substrate | inhibition, % at 5.17 µM | 340,000 tested, 0.059% active; in the data active means inhibition above about 34%;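 further: 0% = enzyme with vehicle and 100% = wells lacking enzyme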
# PAFAH1B3 inh: inhibitors of human PAFAH1B3; Q15102; recombinant PAFAH1B3, FP-rhodamine probe, fluorescence polarization; inhibition, % at 3.39 µM; 340,000 tested, 0.28% active; AID 492972;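 active means inhibition above the screen-wide average of all tested compounds plus 3 SD, cut at about 25% in these data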;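 further: 0% = enzyme with DMSO only and 100% = wells lacking PAFAH1B3 protein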
# PAFAH1B2 FP inh: blocks human PAF acetylhydrolase 1b catalytic subunit 2; P68402; 340,000 tested, 1.2% active; inhibition, % at 3.39 µM; recombinant PAFAH1B2, FP-rhodamine activity probe, fluorescence polarization;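 active means inhibition above the mean of all tested compounds plus 3 SD, cut at about 24% in these data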;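 further: 0% = enzyme with DMSO and 100% = wells lacking PAFAH1B2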
# HTRA1 inh conf: HTRA1 (human) inhibition, confirmation; shares compounds with HTRA1 inh; recombinant HTRA1, FP-rhodamine activity-based probe, fluorescence polarization; inhibition, % at 5.96 µM; 1,600 tested, 66% active;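 active means mean inhibition over three repeats above a set limit taken from the earlier primary screen, cut at about 37% in these data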;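 further: 0% = HTRA1 with DMSO and 100% = wells lacking HTRA1; inhibitors block probe binding so polarization drops and inhibition rises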
# Active calls of the source: *; / = not tested or not shown; ! = not active in a repeat.
SMILES,PAFAH2 FP inh,HTRA1 inh,pPAFAH FP inh,DAGLB inhibitor,PAFAH1B3 inh,PAFAH1B2 FP inh,HTRA1 inh conf
NC(=NCCCCCCN=C(N)/N=C(\N)Nc1ccc(Cl)cc1)/N=C(\N)Nc1ccc(Cl)cc1,7,42*!,-6,7,-2,-5,45*
CC(C)N1C(=O)CC(Nc2cccc3cccc(N)c23)C1=O (stereo not given),7,36*,/,5,6,0,11
CC1=C(C)C(=O)C(N2CCOCC2)=CC1=O,-3,1,/,-2,0,2,/
COc1ccc(C2Nc3ccccc3C(=O)N2NS(C)(=O)=O)cc1 (stereo not given),3,4,3,1,8,-2,/
O=C1C(N2CCOCC2)=Cc2cccc3cccc1c23,/,59*,/,-2,/,/,39*
Cc1nc(N)sc1-c1csc(NCc2ccccc2)n1,9,23,14,3,7,12,/
CC1CCN(C(=O)Cn2nnc(-c3ccc([N+](=O)[O-])cc3)n2)CC1,0,-2,0,7,2,1,/
CCc1cc2c(=O)c(-c3nc4ccccc4n3C)c(COCC(=O)O)oc2cc1OC(=O)C(C)(C)C,8,48*,4,-3,6,2,15
Cc1cccc(OCC(=O)NC(=S)N2CCCc3ccccc32)c1,1,48*,10,-2,2,-8,7
Cc1ccc2nc(-c3ccc(NC(=O)COC(=O)c4ccco4)cc3)sc2c1,16,-3,-2,5,-12,-6,/
Clc1ccc(-c2nnc(Sc3nc4ccccc4o3)c3ccccc23)cc1,-10,137*,6,-5,-3,2,-5
